Assay results: PubChem BioAssay AID504900 (The Scripps Research Institute Molecular Screening Center, 2011)
This is one part of the list. Unmarked numbers belong to inactive results. Cut-off read from the data, not from the text of the source: active = inhibition above about 32%; inactive = the rest.

Biological target: Mu-type opioid receptor (Homo sapiens) + Delta-type opioid receptor (Homo sapiens) (UniProt P35372+P41143)
Assay: inverse agonists of MOR-DOR heterodimerization, confirmation, cell-based, luminescence (AID 504900);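 note: 0% = cells with DMSO and 100% = wells lacking cells with DMSO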
Conditions: cells expressing OPRM1/OPRD1 heterodimer, at 9.3 µM, hits give high values

Chain of Mu-type opioid receptor (Homo sapiens) + Delta-type opioid receptor (Homo sapiens) (P35372 whole entry, looked up): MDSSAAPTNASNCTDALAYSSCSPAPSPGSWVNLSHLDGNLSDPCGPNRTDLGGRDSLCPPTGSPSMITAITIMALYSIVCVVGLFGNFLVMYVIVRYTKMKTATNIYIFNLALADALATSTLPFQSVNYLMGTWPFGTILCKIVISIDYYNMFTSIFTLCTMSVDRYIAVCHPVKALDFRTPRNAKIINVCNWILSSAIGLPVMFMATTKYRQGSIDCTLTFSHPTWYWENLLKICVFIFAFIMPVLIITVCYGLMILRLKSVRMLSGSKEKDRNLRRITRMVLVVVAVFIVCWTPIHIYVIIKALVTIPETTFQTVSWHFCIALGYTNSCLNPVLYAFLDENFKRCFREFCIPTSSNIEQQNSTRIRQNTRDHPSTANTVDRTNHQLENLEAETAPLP
Chain of Mu-type opioid receptor (Homo sapiens) + Delta-type opioid receptor (Homo sapiens) (P41143 whole entry, looked up): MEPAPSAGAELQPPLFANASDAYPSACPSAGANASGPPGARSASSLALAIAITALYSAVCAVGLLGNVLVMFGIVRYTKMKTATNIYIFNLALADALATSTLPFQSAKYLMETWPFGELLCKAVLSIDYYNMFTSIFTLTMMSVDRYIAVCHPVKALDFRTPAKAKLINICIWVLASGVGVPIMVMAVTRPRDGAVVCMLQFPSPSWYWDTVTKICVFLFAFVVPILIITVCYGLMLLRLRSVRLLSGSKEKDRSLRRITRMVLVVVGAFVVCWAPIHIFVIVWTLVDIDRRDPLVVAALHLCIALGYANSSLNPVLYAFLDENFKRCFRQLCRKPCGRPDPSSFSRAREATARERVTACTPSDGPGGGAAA

Row | Structure (SMILES) | inhibition [%]
1 | CC1=CC(=Cc2sc3ccccc3[n+]2C)C=C(C)O1 | -2.66
2 | CCOC(=O)c1c(N)n(CCN2CCOCC2)c2nc3ccccc3nc12 | 3.09
